Reference: publication PMC12136788
Positions count from the first letter of the chain named. Over roughly 24,000 sequences, “enrichment r” has its median near 0.99; the highest 2% begin near 3.7. What follows is part of a selection rich in the highest values, with near analogues and random picks from the rest.

T1: UNK ZnF1-3 (human, UniProt Q9C0B0 31-174)
T1 sequence: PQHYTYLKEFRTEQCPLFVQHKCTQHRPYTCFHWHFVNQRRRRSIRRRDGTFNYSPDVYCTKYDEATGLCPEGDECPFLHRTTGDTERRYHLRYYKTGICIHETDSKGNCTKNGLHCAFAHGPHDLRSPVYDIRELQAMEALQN

B1: chr1:58468927:58468928:-_ENSMUSG00000026034_ENSMUST00000148330|mus_mus|mus_mus_mus_hu_False|58_78 (ssRNA)
RNA: GGGAGUUCUACAGUCCGACGAUCAAUUACUGAAAAAGAUGUUCAUUACCUUAGCUAGGCCAUGUAUGAACCAAAUUAUCUAAAAAAAAUAAACAUGGCAAUAUAAAAAUGUUAAGAAUUUACAAAGCUGUACAAAAUAACUUACAACAGAGGAUUGAGCAUCA
B2: chr1:66485654:66485655:+_ENSMUSG00000015222_ENSMUST00000024639|mus_mus|FALSE|FALSE (ssRNA)
RNA: GGGAGUUCUACAGUCCGACGAUCAAUUUUUUAUAUAAAAUUGUAACAAUUACUACAGUUGGGGGAUGAAAUUAUUUCUCUAUGGUUUGUAAAGAAUGAAUAUGACACCUGCUCAGAGCCCACUCCUGCCAAGAGCUCAUGCCUCAACAGAGGAUUGAGCAUCA
B3: chr14:62214197:62214198:+_ENSG00000100644_ENST00000337138|hu_hu|FALSE|FALSE (ssRNA)
RNA: GGGAGUUCUACAGUCCGACGAUCAGCAUUAUUAUUUAUGUAAAAUGUGAAAAAAAAGGUGUAAAAAUUUUUCAACUGCCUAUGAUCAUGAUGAAAGGUUACUGCCUUCUUACAAAAAUUAUAUUGGCAUCUUCUUAAAAAUAACAACAGAGGAUUGAGCAUCA
B4: chr14:48151594:48151595:+_ENSMUSG00000037536_ENSMUST00000168833|mus_mus|FALSE|FALSE (ssRNA)
RNA: GGGAGUUCUACAGUCCGACGAUCAUUGAAGUUUUUUUAAAAAAUUUUUAACCAGACAAAAGGAUGCACAACAUUUUAAUCUAUUAUAUGAUAUUGUCUUAUUCUGUGGUGAUUAUGUUUAGUCAGCUGUUCAUAAUAUACAAUCAACAGAGGAUUGAGCAUCA
B5: chr1:58468927:58468928:-_ENSMUSG00000026034_ENSMUST00000148330|mus_mus|mus_mus_mus_hu_False|18_78 (ssRNA)
RNA: B1 RNA with U78C, U80C, A84C, U118A, U119A, C122A, A123C, A124U, A125U, G126A
B6: chr10:117127018:117127019:-_ENSMUSG00000020184_ENSMUST00000020408|mus_hu|FALSE|FALSE (ssRNA)
RNA: GGGAGUUCUACAGUCCGACGAUCAACAGAGCAAGACUCGGUCUCAAAAAAAAUAAUAAGUUACAUUUAAAUGUCAUAUACAUAUUUAAGAAAAAAAAAAACCAAGUACUUCUCAUUUAAGACAGAGUAGAAAUUAUUUAAAAUCAACAGAGGAUUGAGCAUCA
B7: chr1:66485654:66485655:+_ENSMUSG00000015222_ENSMUST00000024639|mus_mus|motif|central (ssRNA)
RNA: B2 RNA with U80G, A81G
B8: chrX:17854524:17854525:+_ENSMUSG00000037369_ENSMUST00000044484|mus_hu|motif|central (ssRNA)
RNA: GGGAGUUCUACAGUCCGACGAUCUCGUGAAUUACUCUCAUUAGUGACAAAAAGCAGAUCAAAAACCUCCACUUCACAAAUGCGGCAGUAAUGAGCUGGUUCUUCUUUUGUCCGCCCAUGCCAUAUAAUCUCUUUUCCUGCAGCCAACAGAGGAUUGAGCAUCA
B9: 30669026_30669146_122_CDS_ENSG00000108666_ENST00000577809|human|control|control (ssRNA)
RNA: GGGAGUUCUACAGUCCGACGAUCGCGAUAGCUGUAAAGACAGUAGUGGCUGCUGGACGGCGGCUCGAGUCUCCGCUCCUCGGCUGAGCCUCCCUCUUCGCUGCUCUCUAGUUCCUUUUCAUCUCCAUCCAUCGACUCCUGCAACAACAGAGGAUUGAGCAUCA
B10: 23382874_23385586_565_CDS_ENSMUSG00000026158_ENSMUST00000027343|mouse|control|control (ssRNA)
RNA: GGGAGUUCUACAGUCCGACGAUCUUCUCUCAGGGGGAAAAGCCAUUGGAUGUACGUGUGGUUGUGCUCCAGCUUCUCGUAGUCCCCUUUCCACUUAUUUAGAACCUCUUCAAUGUAAACACCAUCCGGCUUAAAUGGAAUUUUCAACAGAGGAUUGAGCAUCA
B11: chr1:39494447:39494448:+_ENSG00000168653_ENST00000372967|hu_mus|hu_hu_hu_mus_False|58_68 (ssRNA)
RNA: GGGAGUUCUACAGUCCGACGAUCGCACCGAGCGGCGUUCUUAUAGGGCUGUUCUGCGCUUAGGAACGUCAACCAUCGAUCUAUGUUGAUGCCCAGCUUUUUCUGUAUGUCAAGGAAAGGCAUGGCUCUGCAGUGCCCUUGUCACAACAGAGGAUUGAGCAUCA
B12: chr3:179287964:179287965:+_ENSG00000136518_ENST00000429709|hu_hu|hu_hu_hu_mus_True|38_38 (ssRNA)
RNA: GGGAGUUCUACAGUCCGACGAUCCUUGAGUGGUGAGAUGGCCUCCAUGUUCUCCCUGGGCACGCGGAGGGCAUUGGUGUCUAUGUAGUAGGUGGGCCCGCCUUGUUUGCCUUUGUCACCAUCAAUCUCCAUCAUUGUACUUCCCAACAGAGGAUUGAGCAUCA
B13: chr1:58468927:58468928:-_ENSMUSG00000026034_ENSMUST00000148330|mus_hu|FALSE|FALSE (ssRNA)
RNA: B1 RNA with G57U, C59U, C60A, A61C, G63U, U64A, U78C, U80C, A84C
B14: chr1:58468927:58468928:-_ENSMUSG00000026034_ENSMUST00000148330|mus_mus|mus_mus_mus_hu_False|18_88 (ssRNA)
RNA: GGGAGUUCUACAGUCCGACGAUCAAUUACUGAAAAAGAUGUUCAUUUAUUUGGUUUUGUACUUAAUGAACCAAAUUACCCAAACAAAAUAAACAUGGCAAUAUAAAAAUGUUAAGAAAAUAACUUACUGUACAAAAUAACUUACAACAGAGGAUUGAGCAUCA
B15: chr1:185277986:185277987:-_ENSG00000116679_ENST00000392007|hu_mus|FALSE|FALSE (ssRNA)
RNA: GGGAGUUCUACAGUCCGACGAUCCUGCUUGACUCGGUCCAUCUUCAGCUUCUUGGCUGCAGAAUAAACAUCUUUUACUAAUUCCUUAUCAGCUUUCAACUGAGCCGUGUAUGCAUAAUUCAGCAAGACUUCAACAGCUUCUGGCAACAGAGGAUUGAGCAUCA
B16: chr11:57926588:57926589:+_ENSMUSG00000020515_ENSMUST00000020822|mus_hu|FALSE|FALSE (ssRNA)
RNA: GGGAGUUCUACAGUCCGACGAUCGUCAAUCCCUUCCUCUUCAUGCUUCUGAAACUGUAGUCCUGAGUUAGCAAGGAGAUCUAUGGAAUCCUGGGAGUACAUGUCCUCUGUAAGGUUAAAUUUGAAAUUGAACUGCCAAGUAUUCAACAGAGGAUUGAGCAUCA
B17: chr13:100194382:100194383:-_ENSMUSG00000052727_ENSMUST00000064762|mus_mus|FALSE|FALSE (ssRNA)
RNA: GGGAGUUCUACAGUCCGACGAUCUCCUGUAAAUGAAAACAUUUGUUAAAAAGUUCAUCUAUGAAAAGUUCUCGAGUAGCUAAAAAAAAAAAAAAAAAAAAAAAAAAUCUUCUGUACAUGUGUUCCCAUGUGUUGAAAUUAAUGCAACAGAGGAUUGAGCAUCA
B18: chr13:100194382:100194383:-_ENSMUSG00000052727_ENSMUST00000064762|mus_mus|motif|central (ssRNA)
RNA: B17 RNA with U80G, A81G
B19: chr15:80390846:80390847:+_ENSG00000086666_ENST00000559775|hu_hu|FALSE|FALSE (ssRNA)
RNA: GGGAGUUCUACAGUCCGACGAUCCUGUCCUGUAUCUUGAGACAGACAUUAGCUUUCUGCCUUCCCUAUUCUCAUAAGCAGCUACUUAAAAGUUUUGAAUUUUAUGCAAGAAAACAUUUUAAAGCCUUCUGUGUUUUACUGCAGCAACAGAGGAUUGAGCAUCA
B20: chr13:100194382:100194383:-_ENSMUSG00000052727_ENSMUST00000064762|mus_hu|FALSE|FALSE (ssRNA)
RNA: GGGAGUUCUACAGUCCGACGAUCUCCUGUAAAUGAAAACAUUUGUUAAAAAGUUCAUCUAUGAAAAGUUCUCACAUAUCUUAAAAAAAAAAUUCUUCUGUACACUUGUUCCCAUAAUUAUGUUGAAAUUAAUGGAAAAUUUAACAACAGAGGAUUGAGCAUCA
B21: chr4:54876292:54876293:-_ENSG00000109220_ENST00000263921|perfect_dup|motif|central (ssRNA)
RNA: GGGAGUUCUACAGUCCGACGAUCCUAUAAAUAAAGUAAAUGCUAAUCUGGUCGAAAAAUCGGUGUCUUUGGUAAAAAUUCGGUGAGGAUGACAUAUUCCAUCAUGUUAUUCGUUUCACAUUUCCUUUUGCUCAGUCUCCAAUGCAACAGAGGAUUGAGCAUCA
B22: 53612100_53613521_5214_CDS_ENSG00000086758_ENST00000262854|human|control|control (ssRNA)
RNA: GGGAGUUCUACAGUCCGACGAUCAGAGCGAUCAUCAAACCAGCGCCAGUUGUUGCUGUUGGAUUGCAGGUACUUAGUCAUCUGGGCUCUCCUUUUUGAGGAGAUGGCUGUCUUUUCAUAGAAAUCAAUCAGGAGCAACACUGGCAACAGAGGAUUGAGCAUCA

target: T1, UNK ZnF1-3; test: nsRBNS (natural sequence RNA bind-n-seq); RBNS binding buffer (assumed for nsRBNS): 25 mM Tris pH 7.5, 150 mM KCl, 3 mM MgCl2, 0.01% Triton X-100, 500 ug/ml BSA, 20 U/ml SUPERase-In, 4 C; UNK is unkempt and MSI1 is Musashi-1; names of the RNAs are library labels; protein concentration not given here; high values mean tight binding

Row | Binder | binding signal [enrichment R]
1 | B1 | 3.96
2 | B2 | 2.92
3 | B3 | 29
4 | B4 | 3.47
5 | B5 | 1.35
6 | B6 | 18
7 | B7 | 4.27
8 | B8 | 0.845
9 | B9 | 0.51
10 | B10 | 0.65
11 | B11 | 0.515
12 | B12 | 0.571
13 | B13 | 1.24
14 | B14 | 6.29
15 | B15 | 0.806
16 | B16 | 1.01
17 | B17 | 5.73
18 | B18 | 5.84
19 | B19 | 0.755
20 | B20 | 1.06
21 | B21 | 1.46
22 | B22 | 1.05
